# In article PMC5515408, “Sequence-specific DNA binding by MYC/MAX to low-affinity non-E-box motifs”:
# The full ranking holds about 5,000 sequences; the median of “log2 normalized fluorescence” is about 0.089, and the highest 2% start at about 0.81. The list comes from a sample in which the highest values are over-represented; it also holds similar and randomly drawn sequences.
# Biological target: MYC (p64);MAX (p21), in MYC:MAX (human;human, UniProt P01106-1;P61244-2 1-439;1-151, |)
# Experiment: protein-binding microarray (anti-MAX antibody); PBM: 15 mM Tris-HCl pH 7.5, 100 mM KCl, 0.075% NP40, 7.5 mM beta-mercaptoethanol, 375 ng/ul BSA, 8 ng/ul poly(dA-dT):(dA-dT), 550 ng complex, 60 min, room tempe; high values mean tight binding
# Conditions: protein: recombinant;recombinant; tags: 6xHis;6xHis; copies: 1;1; label: 3' end of printed strand (linker) attached to glass slide; dsDNA, one strand shown
# How it was run: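 A custom Agilent glass array held ~5000 unique 12-nt sequences in triplicate spots, made double-stranded by primer extension. His-tagged human MYC:MAX or MAX:MAX dimers (550 ng, produced in E. coli) were applied for 60 min at room temperature in Tris-KCl buffer, pH 7.5, with NP40, BSA and poly(dA-dT) competitor. Anti-MAX and secondary antibodies detected bound protein, with scanning at 543 nm, and binding is given as log2 normalized fluorescence.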
# Sequence of MYC (p64);MAX (p21), in MYC:MAX (P01106 16-454, chain 1 of 2): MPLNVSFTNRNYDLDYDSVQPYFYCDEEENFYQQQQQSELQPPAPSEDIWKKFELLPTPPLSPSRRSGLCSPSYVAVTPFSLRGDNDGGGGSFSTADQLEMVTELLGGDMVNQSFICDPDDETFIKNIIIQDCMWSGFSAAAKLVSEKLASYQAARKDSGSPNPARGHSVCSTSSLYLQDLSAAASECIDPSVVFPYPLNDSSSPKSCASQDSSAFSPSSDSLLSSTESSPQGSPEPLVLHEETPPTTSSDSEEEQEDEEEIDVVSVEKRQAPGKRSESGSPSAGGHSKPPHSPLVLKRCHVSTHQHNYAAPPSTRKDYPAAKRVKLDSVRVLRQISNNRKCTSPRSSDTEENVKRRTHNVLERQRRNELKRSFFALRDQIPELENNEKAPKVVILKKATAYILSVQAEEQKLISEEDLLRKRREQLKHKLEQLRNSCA
# Sequence of MYC (p64);MAX (p21), in MYC:MAX (P61244 other isoform, or with tags, fused parts or gaps |, chain 2 of 2): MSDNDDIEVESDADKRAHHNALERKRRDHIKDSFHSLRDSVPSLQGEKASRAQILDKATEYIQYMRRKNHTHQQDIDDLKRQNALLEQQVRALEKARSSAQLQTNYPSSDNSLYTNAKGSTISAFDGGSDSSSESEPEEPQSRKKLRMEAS
row,Sequence,binding signal
1,CCGGCGGACACGTGCTATTAATAGCTAAGATTACTATATCGACG,0.839 log2 normalized fluorescence
2,CCGGCTGTCACGTGGAATTAATAGCTAAGATTACTATATCGACG,0.766 log2 normalized fluorescence
3,CCGGCTAATACGTGGTATTAATAGCTAAGATTACTATATCGACG,0.38 log2 normalized fluorescence
4,CCGGCTCAGACGTGGTATTAATAGCTAAGATTACTATATCGACG,0.391 log2 normalized fluorescence
5,CCGGCTGACACGTGTTCTTAATAGCTAAGATTACTATATCGACG,0.738 log2 normalized fluorescence
6,CCGGCTCACACGTTTTATTAATAGCTAAGATTACTATATCGACG,0.662 log2 normalized fluorescence
7,CCGGCATCCACGTGGTATTAATAGCTAAGATTACTATATCGACG,0.471 log2 normalized fluorescence
8,CCGGCCGACACATGGTTTTAATAGCTAAGATTACTATATCGACG,0.635 log2 normalized fluorescence
9,CCGGCTGAGTCGGGGTATTAATAGCTAAGATTACTATATCGACG,0.126 log2 normalized fluorescence
10,CCGGCTGACACGTGCTTTTAATAGCTAAGATTACTATATCGACG,0.771 log2 normalized fluorescence
11,CCGGCTGAACTCGCGTATTAATAGCTAAGATTACTATATCGACG,0.276 log2 normalized fluorescence
12,CCGGCTGAAATAGTGTATTAATAGCTAAGATTACTATATCGACG,0.0457 log2 normalized fluorescence
13,CCGGCTGATGATGCGTATTAATAGCTAAGATTACTATATCGACG,0.112 log2 normalized fluorescence
14,CCGGCAGACACGTGGTGTTAATAGCTAAGATTACTATATCGACG,0.826 log2 normalized fluorescence
15,CCGGCTCGCACGTGGTATTAATAGCTAAGATTACTATATCGACG,0.665 log2 normalized fluorescence
16,CCGGCGCACACGTGCTATTAATAGCTAAGATTACTATATCGACG,0.875 log2 normalized fluorescence
17,CCGGCTTACACGTGGTATTAATAGCTAAGATTACTATATCGACG,0.847 log2 normalized fluorescence
18,CCGGCTGCCACGTGGTATTAATAGCTAAGATTACTATATCGACG,0.82 log2 normalized fluorescence
19,CCGGCTAACACAAGGTATTAATAGCTAAGATTACTATATCGACG,0.534 log2 normalized fluorescence
20,CCGGCGTGCACGTGGTATTAATAGCTAAGATTACTATATCGACG,0.856 log2 normalized fluorescence
21,CCGGCTGATATAATGTATTAATAGCTAAGATTACTATATCGACG,0.0653 log2 normalized fluorescence
22,CCGGCTGAAGAGCTGTATTAATAGCTAAGATTACTATATCGACG,0.00393 log2 normalized fluorescence
23,CCGGCAGAAACGTGTTATTAATAGCTAAGATTACTATATCGACG,0.573 log2 normalized fluorescence
24,CCGGCTGCCATGTGGTTTTAATAGCTAAGATTACTATATCGACG,0.633 log2 normalized fluorescence
25,CCGGCTGAAACAACGTATTAATAGCTAAGATTACTATATCGACG,0.159 log2 normalized fluorescence
26,CCGGCTAACACGTGGTATTAATAGCTAAGATTACTATATCGACG,0.946 log2 normalized fluorescence
27,CCGGCTGACACGTGAATTTAATAGCTAAGATTACTATATCGACG,0.712 log2 normalized fluorescence

row,Sequence,binding signal
1,CCGGCTGAAAGAGTGTATTAATAGCTAAGATTACTATATCGACG,0.0309 log2 normalized fluorescence
2,CCGGCTGACACGTGACGTTAATAGCTAAGATTACTATATCGACG,0.654 log2 normalized fluorescence
3,CCGGCTGATGGTCCGTATTAATAGCTAAGATTACTATATCGACG,0.278 log2 normalized fluorescence
4,CCGGCCGACACGTCGTATTAATAGCTAAGATTACTATATCGACG,0.338 log2 normalized fluorescence
5,CCGGCAGACATGTGGTGTTAATAGCTAAGATTACTATATCGACG,0.734 log2 normalized fluorescence
6,CCGGCTGACTGGAGGTATTAATAGCTAAGATTACTATATCGACG,0.07 log2 normalized fluorescence
7,CCGGCTGCCACGTGGTGTTAATAGCTAAGATTACTATATCGACG,0.763 log2 normalized fluorescence
8,CCGGCTGGCACGCGGTCTTAATAGCTAAGATTACTATATCGACG,0.784 log2 normalized fluorescence
9,CCGGCTGCCACGTGATATTAATAGCTAAGATTACTATATCGACG,0.881 log2 normalized fluorescence
10,CCGGCCGACATGTGGTATTAATAGCTAAGATTACTATATCGACG,0.663 log2 normalized fluorescence
11,CCGGCAGACACGTGGTATTAATAGCTAAGATTACTATATCGACG,0.798 log2 normalized fluorescence
12,CCGGCTGACACGACATATTAATAGCTAAGATTACTATATCGACG,0.459 log2 normalized fluorescence
13,CCGGCAGACACTTGGTATTAATAGCTAAGATTACTATATCGACG,0.421 log2 normalized fluorescence
14,CCGGCTGACACGTGGTATTAATAGCTAAGATTACTATATCGACG,0.825 log2 normalized fluorescence
15,CCGGCTGACACGCGCTATTAATAGCTAAGATTACTATATCGACG,0.811 log2 normalized fluorescence
16,CCGGCTTACATGTGGTATTAATAGCTAAGATTACTATATCGACG,0.625 log2 normalized fluorescence
17,CCGGCTGACACGTGCTATTAATAGCTAAGATTACTATATCGACG,0.869 log2 normalized fluorescence
18,CCGGCATACACGTGGTATTAATAGCTAAGATTACTATATCGACG,0.842 log2 normalized fluorescence
19,CCGGCTCACACGATGTATTAATAGCTAAGATTACTATATCGACG,0.603 log2 normalized fluorescence
20,CCGGCTGATCATTTGTATTAATAGCTAAGATTACTATATCGACG,0.247 log2 normalized fluorescence
21,CCGGCTGTCACGTGGTATTAATAGCTAAGATTACTATATCGACG,0.706 log2 normalized fluorescence
22,CCGGCTCACACGGGTTATTAATAGCTAAGATTACTATATCGACG,0.461 log2 normalized fluorescence
23,CCGGCTGACGTTTTGTATTAATAGCTAAGATTACTATATCGACG,-0.0354 log2 normalized fluorescence
24,CCGGCTGACCCGTGGTTTTAATAGCTAAGATTACTATATCGACG,0.466 log2 normalized fluorescence
25,CCGGCTGAGCGATAGTATTAATAGCTAAGATTACTATATCGACG,-0.0333 log2 normalized fluorescence
26,CCGGCGCACACGTGGTATTAATAGCTAAGATTACTATATCGACG,0.906 log2 normalized fluorescence
27,CCGGCGATCACGTGGTATTAATAGCTAAGATTACTATATCGACG,0.946 log2 normalized fluorescence

row,Sequence,binding signal
1,CCGGCTGCCACGACGTATTAATAGCTAAGATTACTATATCGACG,0.371 log2 normalized fluorescence
2,CCGGCATGCACGTGGTATTAATAGCTAAGATTACTATATCGACG,0.877 log2 normalized fluorescence
3,CCGGCTGAGTGTGAGTATTAATAGCTAAGATTACTATATCGACG,0.101 log2 normalized fluorescence
4,CCGGCTGAATCAATGTATTAATAGCTAAGATTACTATATCGACG,0.252 log2 normalized fluorescence
5,CCGGCCTCCACGTGGTATTAATAGCTAAGATTACTATATCGACG,0.737 log2 normalized fluorescence
6,CCGGCTGACGTGTGGTATTAATAGCTAAGATTACTATATCGACG,0.252 log2 normalized fluorescence
7,CCGGCTTTCACATGGTATTAATAGCTAAGATTACTATATCGACG,0.504 log2 normalized fluorescence
8,CCGGCTGACTCCAAGTATTAATAGCTAAGATTACTATATCGACG,0.0835 log2 normalized fluorescence
9,CCGGCTGACACGGCGTATTAATAGCTAAGATTACTATATCGACG,0.188 log2 normalized fluorescence
10,CCGGCTTGCACGTGGTTTTAATAGCTAAGATTACTATATCGACG,0.716 log2 normalized fluorescence
11,CCGGCTGACACGTGTCGTTAATAGCTAAGATTACTATATCGACG,0.947 log2 normalized fluorescence
12,CCGGCAAGTTTAAGCCGTTAATAGCTAAGATTACTATATCGACG,0.00903 log2 normalized fluorescence
13,CCGGCTGAAAAGCGGTATTAATAGCTAAGATTACTATATCGACG,0.0993 log2 normalized fluorescence
14,CCGGCTGATGTTAGGTATTAATAGCTAAGATTACTATATCGACG,0.122 log2 normalized fluorescence
15,CCGGCTGAGAGTACGTATTAATAGCTAAGATTACTATATCGACG,0.142 log2 normalized fluorescence
16,CCGGCACTCACGTGGTATTAATAGCTAAGATTACTATATCGACG,0.862 log2 normalized fluorescence
17,CCGGCTCTCACGTGGTATTAATAGCTAAGATTACTATATCGACG,0.891 log2 normalized fluorescence
18,CCGGCTGAGTACCTGTATTAATAGCTAAGATTACTATATCGACG,0.076 log2 normalized fluorescence
19,CCGGCTGACACGTGGTTTTAATAGCTAAGATTACTATATCGACG,0.795 log2 normalized fluorescence
20,CCGGCCGACACCTGTTATTAATAGCTAAGATTACTATATCGACG,0.432 log2 normalized fluorescence
21,CCGGCGGACACGTCGTATTAATAGCTAAGATTACTATATCGACG,0.287 log2 normalized fluorescence
22,CCGGCTTACACGTGGTTTTAATAGCTAAGATTACTATATCGACG,0.721 log2 normalized fluorescence
23,CCGGCTGATCCGCTGTATTAATAGCTAAGATTACTATATCGACG,-0.0182 log2 normalized fluorescence
24,CCGGCAGATACGTGGTGTTAATAGCTAAGATTACTATATCGACG,0.257 log2 normalized fluorescence
25,CCGGCTGAGCATATGTATTAATAGCTAAGATTACTATATCGACG,0.395 log2 normalized fluorescence
